PubChem BioAssay (NCATS)
Results filed as inconclusive are left out. Unmarked numbers belong to inactive results. The source made the active and inactive calls. Calls follow the shape of the dose curve; as a rule, active = well fitted cell-killing curve with a large enough effect; inconclusive = small, poorly fitted or top-dose-only effect; inactive = flat fitted curve, though single readings scatter.

Test: qHTS of pediatric cancer cell lines to identify multiple opportunities for drug repurposing: Primary screen for BT-37 cells (AID 1347094);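 as to activity change, negative = cytotoxic: plate controls were DMSO for no effect and bortezomib for full effect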
Conditions: BT-37 viability, CellTiter-Glo luminescence, 48 h; series mostly up to 57.3 µM; activity change, negative = cytotoxic: at the top concentration
How it was run: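 Quantitative HTS format: each compound titrated (MIPE 11 points from 0.78 nM, NPC 8 points from 0.59 nM) onto cells plated 5 hours earlier. After 48 h at 37 degrees C, CellTiter-Glo luminescence was recorded.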
Potency is read from the fitted curve at half-maximal effect.

| Compound | Potency | activity change, negative = cytotoxic |
| --- | --- | --- |
| CO[C@H]1CCC(O[C@H]2C[C@H]([C@]3(C)CC[C@]4(C[C@H](O)[C@@H](C)[C@@H]([C@@H](C)C=C(C)C(=O)[C@H](C)C[C@H](C)C(=O)O)O4)O3)O[C@]3(O[C@@H]([C@H]4O[C@@](O)(CO)[C@H](C)C[C@H]4C)C[C@H]3C)[C@H]2C)O[C@H]1C (some centres undefined) | 0.344 µM (active) |  |
| O=C(Nc1ccccc1-c1ccc(Cl)cc1)c1cccnc1Cl |  | -6.82% [at 116 µM] |
| CC1(C)CC/C(=C/c2ccc(Cl)cc2)C1(O)Cn1cncn1 (centres undefined) |  | -5.25% [at 116 µM] |
| COC(C)(C)CCCC(C)C/C=C/C(C)=C/C(=O)OC(C)C (centres undefined) |  | 11.1% |
| CCNC(=O)C[C@@H]1N=C(c2ccc(Cl)cc2)c2cc(OC)ccc2-n2c(C)nnc21 | 7.69 µM (active) |  |
| Cc1c(N)nc([C@H](CC(N)=O)NC[C@@H](N)C(N)=O)nc1C(=O)N[C@H](C(=O)N[C@@H](C)[C@H](O)[C@@H](C)C(=O)N[C@@H](C(=O)NCCc1nc(-c2nc(C(=O)NCCC[S+](C)C)cs2)cs1)[C@@H](C)O)C(O[C@H]1O[C@H](CO)[C@H](O)[C@@H](O)[C@@H]1O[C@H]1O[C@H](CO)[C@@H](O)[C@H](OC(N)=O)[C@H]1O)c1cnc[nH]1 (some centres undefined) | 1.37 µM (active) |  |
| C#C[C@]1(O)C=C[C@@H]2[C@@H]3CCC4=CC(=O)CC[C@@H]4[C@H]3CC[C@@]21CC |  | 2.85% |
| CC(C)Oc1cccc(NC(=O)c2ccccc2C(F)(F)F)c1 |  | -18.2% [at 116 µM] |
| Nc1ccc([N+](=O)[O-])cc1 |  | 7.32% [at 116 µM] |
